In PMC8384837, “Expanding the binding specificity for RNA recognition by a PUF domain”:

Columns and labels:
Assay in all cases: yeast three-hybrid, YBZ-1, SC-Leu-His + 0.5 mM 3-AT, 4 days
Details in all cases: tags: N-Gal4 AD-HA kept; label: inside an RPR1-promoter hybrid RNA with tandem MS2 sites; ssRNA
PUM1 PUF domain R3-VFG = PUM1 PUF domain R3-VFG (Homo sapiens, UniProt Q14671 828-1176, C935V;R936F;Q939G)
Outline: (§1)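 The interaction score is the log change in variant frequency from input to selection. Scores were computed in log2 with a pseudocount of 1 for absent variants, using Illumina sequencing of PCR-amplified repeat regions. The input came from four days on SC-Leu and the selection from four days on SC-Leu-His + 0.5 mM 3-AT. The cells were strain YBZ-1 (LexA–MS2 coat fusion, HIS3 reporter) co-expressing Pumilio-1 PUF domain libraries and matching RNA elements from a centromeric plasmid.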

PUM1 PUF domain R3-CHG = PUM1 PUF domain R3-CHG (Homo sapiens, UniProt Q14671 828-1176, R936H;Q939G)
Outline: as §1

PUM1 PUF domain R1-TWR = PUM1 PUF domain R1-TWR (Homo sapiens, UniProt Q14671 828-1176, S863T;R864W;Q867R)
Outline: as §1

PUM1 PUF domain R8-KWG = PUM1 PUF domain R8-KWG (Homo sapiens, UniProt Q14671 828-1176, N1122K;Y1123W;Q1126G)
Outline: as §1

PUM1 PUF domain R5-TRK = PUM1 PUF domain R5-TRK (Homo sapiens, UniProt Q14671 828-1176, C1007T;Q1011K)
Outline: as §1

PUM1 PUF domain R5-QQG = PUM1 PUF domain R5-QQG (Homo sapiens, UniProt Q14671 828-1176, C1007Q;R1008Q;Q1011G)
Outline: as §1

PUM1 PUF domain R5-PRF = PUM1 PUF domain R5-PRF (Homo sapiens, UniProt Q14671 828-1176, C1007P;Q1011F)
Outline: as §1

PUM1 PUF domain R5-HKK = PUM1 PUF domain R5-HKK (Homo sapiens, UniProt Q14671 828-1176, C1007H;R1008K;Q1011K)
Outline: as §1

PUM1 PUF domain R8-CYN = PUM1 PUF domain R8-CYN (Homo sapiens, UniProt Q14671 828-1176, N1122C;Q1126N)
Outline: as §1

PUM1 PUF domain R5-DFR = PUM1 PUF domain R5-DFR (Homo sapiens, UniProt Q14671 828-1176, C1007D;R1008F;Q1011R)
Outline: as §1

PUM1 PUF domain R5-HKK, sequence (Q14671 828-1176 C1007H/R1008K/Q1011K): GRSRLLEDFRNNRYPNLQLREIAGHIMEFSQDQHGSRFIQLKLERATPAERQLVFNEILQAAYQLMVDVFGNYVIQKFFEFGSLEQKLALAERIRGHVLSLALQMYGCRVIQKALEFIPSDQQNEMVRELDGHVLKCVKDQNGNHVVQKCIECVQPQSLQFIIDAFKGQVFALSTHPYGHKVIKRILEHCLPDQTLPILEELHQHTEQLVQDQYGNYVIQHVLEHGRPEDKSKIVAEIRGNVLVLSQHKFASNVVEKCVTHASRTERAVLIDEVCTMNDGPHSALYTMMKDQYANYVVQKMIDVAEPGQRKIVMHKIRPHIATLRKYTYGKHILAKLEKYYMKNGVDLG
PUM1 PUF domain R5-DFR, sequence (Q14671 828-1176 C1007D/R1008F/Q1011R): as the sequence (Q14671 828-1176 C1007H/R1008K/Q1011K) above, with H180D, K181F, K184R counted along it
PUM1 PUF domain R8-CYN, sequence (Q14671 828-1176 N1122C/Q1126N): as the sequence (Q14671 828-1176 C1007H/R1008K/Q1011K) above, with H180C, K181R, K184Q, N295C, Q299N counted along it

GGCUAGAACUAGUGGAUCCCCCGGCGCCCGGCGGCUCGAGCCCGGGUAAGUGUAAGUAGUCUGCAUGCCGCCGGGCGCCAUGCCUGCAGGUCGACUCUAGAAAACAUG
binding signal (PUM1 PUF domain R3-VFG): 1.68 log2 enrichment (interaction score) | binding signal (PUM1 PUF domain R3-CHG): 0.98 log2 enrichment (interaction score)

GGCUAGAACUAGUGGAUCCCCCGGCGCCCGGCGGCUCGAGCCCGGGUAAGUGUAAAUUGUCUGCAUGCCGCCGGGCGCCAUGCCUGCAGGUCGACUCUAGAAAACAUG
binding signal (PUM1 PUF domain R1-TWR): 0.55 log2 enrichment (interaction score)

GGCUAGAACUAGUGGAUCCCCCGGCGCCCGGCGGCUCGAGCCCGGGUAAGUGUAAAUCGUCUGCAUGCCGCCGGGCGCCAUGCCUGCAGGUCGACUCUAGAAAACAUG
binding signal (PUM1 PUF domain R1-TWR): 5.66 log2 enrichment (interaction score)

GGCUAGAACUAGUGGAUCCCCCGGCGCCCGGCGGCUCGAGCCCGGGUAAGUGUAAAUAGUCUGCAUGCCGCCGGGCGCCAUGCCUGCAGGUCGACUCUAGAAAACAUG
binding signal (PUM1 PUF domain R8-KWG): 5.91 log2 enrichment (interaction score) | binding signal (PUM1 PUF domain R5-TRK): 4.09 log2 enrichment (interaction score) | binding signal (PUM1 PUF domain R3-VFG): 3.82 log2 enrichment (interaction score) | binding signal (PUM1 PUF domain R5-QQG): 0.25 log2 enrichment (interaction score) | binding signal (PUM1 PUF domain R5-PRF): 3.86 log2 enrichment (interaction score) | binding signal (PUM1 PUF domain R3-CHG): 2.43 log2 enrichment (interaction score)

GGCUAGAACUAGUGGAUCCCCCGGCGCCCGGCGGCUCGAGCCCGGGUAAGUGUAAUUAGUCUGCAUGCCGCCGGGCGCCAUGCCUGCAGGUCGACUCUAGAAAACAUG
binding signal (PUM1 PUF domain R3-VFG): 4.61 log2 enrichment (interaction score)

GGCUAGAACUAGUGGAUCCCCCGGCGCCCGGCGGCUCGAGCCCGGGUAAGUGUUAAUAGUCUGCAUGCCGCCGGGCGCCAUGCCUGCAGGUCGACUCUAGAAAACAUG
binding signal (PUM1 PUF domain R5-HKK): 2.41 log2 enrichment (interaction score) | binding signal (PUM1 PUF domain R5-TRK): 4.73 log2 enrichment (interaction score) | binding signal (PUM1 PUF domain R5-QQG): 2.7 log2 enrichment (interaction score)

GGCUAGAACUAGUGGAUCCCCCGGCGCCCGGCGGCUCGAGCCCGGGUAAGCGUAAAUAGUCUGCAUGCCGCCGGGCGCCAUGCCUGCAGGUCGACUCUAGAAAACAUG
binding signal (PUM1 PUF domain R8-KWG): 6.36 log2 enrichment (interaction score) | binding signal (PUM1 PUF domain R8-CYN): 2.28 log2 enrichment (interaction score)

GGCUAGAACUAGUGGAUCCCCCGGCGCCCGGCGGCUCGAGCCCGGGUAAGUGUCAAUAGUCUGCAUGCCGCCGGGCGCCAUGCCUGCAGGUCGACUCUAGAAAACAUG
binding signal (PUM1 PUF domain R5-DFR): 5.27 log2 enrichment (interaction score)
